Pf Dd2 growth: P. falciparum Dd2 growth inhibition | SYBR Green, 72 h; stronger effect = lower value | activity change, % at 10 µM | 2.3% of 94,000 active | AID 1159554; in the data active = activity change below about -80%; inconclusive = no clear call, values can overlap the other calls
C diff growth: inhibitors of Clostridium difficile growth; growth activity, negative = inhibition, % at 16 µg/mL (by protocol); AID 1259249; 0.25% of 86,000 active; Clostridium difficile clinical isolate growth, OD600, 24 h; stronger effect = lower value;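 active = mean growth activity at or below -80% and every replicate also at or below -80%; inconclusive = mean at or below -80% but some replicate above -80%; inactive = mean growth activity above -80%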
T cruzi growth-1: inhibitors of T. cruzi proliferation | T. cruzi beta-gal in NIH3T3, GalScreen luminescence, 90 h | inhibition, % at 8.34 µM | 5.9% of 77,000 active | AID 624255;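 active = mean inhibition above about 93%, with at least 55% of replicates each passing it, limit read from the data, passing the limit was not always enough; inconclusive = only one of those two conditions holds; inactive = neither condition holds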
T cruzi growth-2: blocks T. cruzi growth in NIH3T3 host cells. shares compounds with T cruzi growth-1. T. cruzi beta-gal in NIH3T3, GalScreen luminescence, 90 h. inhibition, % at 8.35 µM. 72% of 5,600 active. AID 651739;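 active = mean replicate inhibition above about 95% and at least 55% of replicates individually reaching it, limit read from the data; inconclusive = only one of the two criteria is met; inactive = neither criterion is met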
T cruzi growth-3: Trypanosoma cruzi proliferation inhibition. 21% of 5,600 active. shares compounds with T cruzi growth-1. inhibition, % at 2.09 µM. T. cruzi beta-gal in NIH3T3, GalScreen luminescence, 90 h;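 active = mean inhibition above about 95%, with at least 55% of replicates also reaching it, limit read from the data; inconclusive = meets just one of the two conditions; inactive = meets neither condition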
3T3 cytotox: cytotoxicity in mouse NIH/3T3 fibroblasts | 14% of 5,600 active | NIH/3T3 viability, CellTiter-Glo ATP luminescence, 90 h | cytotoxicity (signal decrease), % at 8.35 µM | shares compounds with T cruzi growth-1;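 active = mean signal decrease across replicates above about 35% based on untreated-well scatter, with enough replicates individually passing, limit read from the data; inconclusive = no rule stated though some were filed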
3T3 cytotox 2: kills mouse NIH/3T3 fibroblasts | shares compounds with T cruzi growth-1 | NIH/3T3 viability, CellTiter-Glo ATP luminescence, 90 h | inhibition, % at 24.9 µM | 56% of 5,600 active | AID 651744;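 active = mean loss of cell viability signal at or above a set limit, and enough replicates individually reaching it; inconclusive = meets only the mean limit or only the replicate share; inactive = meets neither condition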
Large screens that a line does not name were inactive (follow-up assays come after a bar, where shown). An excerpt weighted towards active compounds, which were near 6.8% of everything screened.

C[C@@H]1CCCCO[C@@H](CN(C)Cc2ccccc2)[C@H](C)CN([C@H](C)CO)C(=O)c2cc(NC(=O)c3ccccc3)ccc2O1	T cruzi growth-1 inconclusive | T cruzi growth-2 114 | T cruzi growth-3 inactive | 3T3 cytotox inactive | 3T3 cytotox 2 55
Cc1noc(C)c1NC(=O)Nc1cccc2c1O[C@@H](CN(C)Cc1ccncc1)[C@H](C)CN([C@@H](C)CO)C2=O	T cruzi growth-1 110 | T cruzi growth-2 inactive | T cruzi growth-3 inactive | 3T3 cytotox inactive | 3T3 cytotox 2 inactive
O=C(C1CCCCC1)N1C[C@H]2[C@@H](c3ccccc31)[C@@H](CO)N2Cc1ccccc1Cl	T cruzi growth-1 101 | T cruzi growth-2 103 | T cruzi growth-3 inactive | 3T3 cytotox inactive | 3T3 cytotox 2 inactive
C[C@H](CO)N1C[C@H](C)[C@@H](CN(C)Cc2ccncc2)Oc2c(NC(=O)c3ccncc3)cccc2C1=O	none
C[C@@H]1CCCCO[C@H](CN(C)C(=O)Nc2ccc(F)cc2)[C@@H](C)CN([C@H](C)CO)C(=O)c2cc(NC(=O)Cc3ccccc3)ccc2O1	none
C[C@@H]1CCCCO[C@@H](CN(C)S(=O)(=O)c2ccc(F)cc2)[C@H](C)CN([C@@H](C)CO)C(=O)c2cc(NC(=O)Nc3ccc4c(c3)OCO4)ccc2O1	none
CCCC#Cc1ccc([C@@H]2[C@@H](CO)N(C(=O)CN3CCOCC3)[C@H]2C#N)cc1	T cruzi growth-1 inconclusive
Cc1noc(C)c1S(=O)(=O)N(C)C[C@H]1OCCCC[C@H](C)Oc2ccc(NC(=O)c3ccccc3)cc2C(=O)N([C@H](C)CO)C[C@@H]1C	none
C[C@@H]1CN([C@H](C)CO)C(=O)c2cc(NC(=O)c3ccncc3)ccc2O[C@@H](C)CCCCO[C@@H]1CN(C)S(=O)(=O)c1ccc(Cl)cc1	Pf Dd2 growth inconclusive, T cruzi growth-1 inconclusive | T cruzi growth-2 95 | T cruzi growth-3 inactive | 3T3 cytotox inactive | 3T3 cytotox 2 inactive
COc1ccc(S(=O)(=O)Nc2ccc3c(c2)CC(=O)N([C@@H](C)CO)C[C@@H](C)[C@H](CN(C)Cc2ccc(-c4ccccc4)cc2)O3)cc1	none
Cc1ccc(S(=O)(=O)N(C)C[C@@H]2Oc3cc(-c4cccc(F)c4)ccc3S(=O)(=O)N([C@@H](C)CO)C[C@@H]2C)cc1	T cruzi growth-1 121 | T cruzi growth-2 100 | T cruzi growth-3 inconclusive | 3T3 cytotox inactive | 3T3 cytotox 2 37
Cc1ccc(S(=O)(=O)Nc2ccc3c(c2)C(=O)N([C@@H](C)CO)C[C@@H](C)[C@@H](CN(C)C(=O)Nc2cccc4ccccc24)OCCCC[C@@H](C)O3)cc1	none
O=C(C[C@@H]1C[C@H]2c3cc(NC(=O)CC4CC4)ccc3O[C@H]2[C@H](CO)O1)NCC1CC1	none
CC(=O)N1[C@@H]2Cn3c(ccc(C4=CCCCC4)c3=O)[C@H]1[C@@H](C(=O)N[C@H](C)c1ccccc1)[C@@H]2CO	none (no result: Pf Dd2 growth)
COc1ccc(S(=O)(=O)N[C@@H]2C=C[C@H](CC(=O)N3CCC(Cc4ccccc4)CC3)O[C@@H]2CO)cc1	T cruzi growth-1 inconclusive | T cruzi growth-2 inactive | T cruzi growth-3 inactive | 3T3 cytotox inactive | 3T3 cytotox 2 32.3
CC(C)C#Cc1ccc2c(c1)O[C@@H](CN(C)Cc1ccccn1)[C@H](C)CN([C@H](C)CO)S2(=O)=O	none
CCC(=O)N1CC[C@@H]2[C@H]1c1cc(-c3ccc(C(=O)N(C)C)cc3)ccc1N[C@@H]2CO	T cruzi growth-1 105 | T cruzi growth-2 inconclusive | T cruzi growth-3 inactive | 3T3 cytotox inactive | 3T3 cytotox 2 inactive
O=C(Cc1ccncc1)NCC[C@H]1CC[C@H](NC(=O)C2CCCCC2)[C@H](CO)O1	none (no result: T cruzi growth-1)
O=C(C[C@@H]1C=C[C@H](NC(=O)CC2CC2)[C@@H](CO)O1)NCC(F)(F)F	none
COc1ccc(NC(=O)N(C)C[C@H]2Oc3cc(C#CCC(C)C)ccc3S(=O)(=O)N([C@@H](C)CO)C[C@H]2C)cc1	T cruzi growth-1 100.2 | T cruzi growth-2 107.7 | T cruzi growth-3 inactive | 3T3 cytotox inactive | 3T3 cytotox 2 58.1
C[C@@H]1CN([C@H](C)CO)C(=O)c2cc(NS(=O)(=O)c3cccs3)ccc2O[C@@H]1CN(C)Cc1ccc(-c2ccccc2)cc1	T cruzi growth-1 93 | T cruzi growth-2 inactive | T cruzi growth-3 inactive | 3T3 cytotox inactive | 3T3 cytotox 2 inactive
CCCNC(=O)N(C)C[C@@H]1Oc2ncc(/C=C/c3ccccc3)cc2C(=O)N([C@@H](C)CO)C[C@H]1C	T cruzi growth-1 103 | T cruzi growth-2 98 | T cruzi growth-3 inactive | 3T3 cytotox inactive | 3T3 cytotox 2 inactive
C[C@@H]1CN([C@H](C)CO)S(=O)(=O)c2ccc(C3=CCCCC3)cc2O[C@H]1CN(C)C(=O)c1ccc(F)cc1	none
C[C@@H]1CN([C@@H](C)CO)S(=O)(=O)c2ccc(-c3ccncc3)cc2O[C@H]1CN(C)C	T cruzi growth-1 98 | T cruzi growth-2 97 | T cruzi growth-3 inactive | 3T3 cytotox inactive | 3T3 cytotox 2 inactive
CN(C)C(=O)c1ccc(-c2ccc3c(c2)[C@@H]2[C@@H](CCN2C(=O)c2ccc4c(c2)OCO4)[C@H](CO)N3)cc1	T cruzi growth-1 inconclusive | T cruzi growth-2 104 | T cruzi growth-3 inactive | 3T3 cytotox inactive | 3T3 cytotox 2 inactive
Cc1ccc(S(=O)(=O)N2CC[C@@H]3[C@H](CO)Nc4ccc(C#Cc5ccc(F)cc5)cc4[C@@H]32)cc1	none
O=C(Nc1ccccc1F)N1CCCCN2[C@@H](CO)[C@@H](c3ccc(C#Cc4cccnc4)cc3)[C@@H]2C1	T cruzi growth-1 107 | T cruzi growth-2 97 | T cruzi growth-3 inactive | 3T3 cytotox inactive | 3T3 cytotox 2 60
O=C(C[C@H]1C=C[C@H](NC(=O)CCN2CCCCC2)[C@H](CO)O1)Nc1nccs1	none (no result: C diff growth)
C[C@@H]1CN([C@H](C)CO)C(=O)c2cc(NC(=O)C3CCCCC3)ccc2O[C@@H](C)CCCCO[C@H]1CN(C)S(=O)(=O)c1ccc(F)cc1	none
C/C=C/c1ccc2c(c1)O[C@H](CN(C)C(=O)Nc1ccc(F)cc1)[C@H](C)CN([C@@H](C)CO)S2(=O)=O	none
O=C(C[C@@H]1C[C@@H]2c3cc(NC(=O)C4CCC4)ccc3O[C@@H]2[C@@H](CO)O1)NC1CCCCC1	none (no result: C diff growth)

Source: PubChem BioAssay
